Screens as filed in PubChem.
mIDH1 inhibitor – blocks human mutant IDH1 R132H enzyme; Potency, µM (titrated, usually from 76.6 µM), for inactives: at the top dose activity change, negative = inhibition, hits mostly inhibitors; AID 602179; actives 0.093% (n = 390,000); O75874; IDH1-R132H enzyme, NADPH consumption, diaphorase/resazurin fluorescence; note: potency is the fitted concentration of half-maximal effect; % is set by controls: 0 for no effect and ±100 for the full control effect; nearly all actives have a fitted effect of over 65% in size
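IDH1-R132H (0.5 ug/mL dispensed) in pH 7.5 Tris buffer was preincubated 30 min with compound, then given a substrate mix of 0.016 mM NADPH and 2 mM alpha-KG for 80 min at room temperature; remaining NADPH was read by diaphorase/resazurin fluorescence.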
GLP-1R agonist – agonists of human GLP-1 receptor; Potency, µM (highest dose often 45.6 µM), without a hit: at the top dose activation, hits mostly activators; actives 0.007% (n = 380,000); HEK293 GLP-1R CRE-luciferase, luminescence, 4-6 h; cells express a hypersensitive GLP-1R form; P43220; note: potency is the fitted concentration of half-maximal effect; % of control where 0% means no effect
Target sequence (P43220 whole entry, looked up): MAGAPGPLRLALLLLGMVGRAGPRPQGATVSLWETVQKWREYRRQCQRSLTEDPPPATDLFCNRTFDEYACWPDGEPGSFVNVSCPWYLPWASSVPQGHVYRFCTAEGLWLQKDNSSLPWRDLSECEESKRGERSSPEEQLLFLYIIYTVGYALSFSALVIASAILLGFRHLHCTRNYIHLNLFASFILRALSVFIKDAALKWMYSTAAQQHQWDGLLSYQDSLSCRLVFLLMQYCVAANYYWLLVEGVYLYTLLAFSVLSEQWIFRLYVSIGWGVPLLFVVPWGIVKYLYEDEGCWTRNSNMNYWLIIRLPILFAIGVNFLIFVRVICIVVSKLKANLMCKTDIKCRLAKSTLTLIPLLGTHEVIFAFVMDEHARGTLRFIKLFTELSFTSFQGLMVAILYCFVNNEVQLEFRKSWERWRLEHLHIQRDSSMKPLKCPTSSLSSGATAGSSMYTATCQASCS
LDHA inh – LDHA (human) enzyme inhibition. purified LDHA, NADH/diaphorase-resazurin fluorescence; active compounds read low. P00338. actives 0.15% (n = 480,000). AID 1347041. activity change, % (values are at about 110 or 230 µM); in the data active = activity change below about -30%; inconclusive = mostly about -25% to -30%;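 note: plate controls were DMSO wells for no effect and wells without enzyme for full effect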
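LDH5 2 nM; NADH 0.06 mM, pyruvate 0.2 mM; 200 mM Tris pH 7.4, EDTA, Tween-20; 5 min RT. Detection: diaphorase 0.133 mg/mL + resazurin 37 µM, fluorescence ex540/em590 at 0 and 20 min; normalized to enzyme-free and DMSO wells.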
PTHR1 ag – agonists of human PTHR1 parathyroid hormone receptor; Q03431; HEK293 GP2 PTHR1 cells, GloSensor cAMP luminescence, 1 h; Potency, µM (top dose mostly 115 µM), for inactives: at the highest dose activation, usual class: activators; actives 0.075% (n = 410,000); AID 743266; note: potency is the fitted concentration of half-maximal effect; nearly all actives have a fitted effect of over 55% in size
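HEK-293-derived GP2 cells expressing PTHR1 and a GloSensor cAMP reporter, 3,000/well, plated overnight, given luciferin plus IBMX (each 0.5 mM as added) for 1 h at 37 °C, then compound for 1 h at 37 °C. Luminescence was read after 15 min at room temperature.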
GLP-1R inv ag – GLP-1 receptor (human) inverse agonism. P43220. HEK293 GLP-1R CRE-luciferase, luminescence, 24 h; GLP-1R form is constitutively active. AID 624417. Potency, µM (highest dose often 38.3 µM), for inactives: at the highest dose activity change, negative = inhibition, usual class: inhibitors. actives 1.6% (n = 410,000); note: potency is the fitted concentration of half-maximal effect; % is set by controls: 0 for no effect and ±100 for the full control effect; nearly all actives have a fitted effect of over 55% in size
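Assay principle: reduced luminescence from a cAMP-responsive reporter in HEK293 cells co-expressing a constitutively active GLP-1R. Conditions: 24 hr compound incubation, 37 deg C, 5% CO2.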
HEK293 tox – cytotoxicity in counter-screen for GLP-1R inverse agonists; AID 624418; Potency, µM (highest dose often 38.3 µM), inactives show at the highest dose activity change, negative = inhibition, actives largely listed as inhibitors; HEK293 cAMP-luciferase reporter cells, luminescence, 24 h; actives 0.13% (n = 410,000);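 note: loss of luciferase light is scored as toxicity; potency is the fitted concentration of half-maximal effect; % is set by controls: 0 for no effect and ±100 for the full control effect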
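A 23 nL compound transfer followed 12 hours of cell culture at 37 deg C; exposure then lasted 24 hr. Luciferase assay detection reagent was dispensed and plates read for luminescence after a 12 min room-temperature wait.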
Numbers without * were called inactive; i = inactive; ? = inconclusive; nt = no result given; [ ] = another dose, or the depositor's remark. This is a sample that favours compounds with a hit; in the whole collection about 1.7% have one here. Unless noted, calls come from the whole dose curve; as a rule, active = well fitted curve in the direction sought with a large enough effect; inconclusive = small, poorly fitted or top-dose-only effect, or another doubt; inactive = no such curve, though single readings can be large; an effect the other way counts as inactive or inconclusive.

SMILES	mIDH1 inhibitor	GLP-1R agonist	LDHA inh	PTHR1 ag	GLP-1R inv ag	HEK293 tox
Cc1nc2nc(N(Cc3ccc(Cl)cc3)C(=O)c3ccco3)[nH]n2c(=O)c1Cc1ccccc1	nt	nt	4	nt	nt	nt
Cc1cc(N2CCCCC2)nc2ccc(NC(=O)c3ccc(Br)o3)cc12	9%	-7%	-1	-34%	2.8µM*	?
Cc1ccc(-c2nonc2NC(=O)COc2cccc(C)c2)cc1	nt	nt	8	nt	nt	nt
COc1ccc(-c2cc([C@H]3[C@@H]4C=CCC[C@@]4(C)C(=O)N3Cc3ccccc3)ccc2F)cc1	3%	6%	0	-46%	10µM*	4%
Cc1cccc(-c2noc(CN(C3CCCCC3)S(=O)(=O)c3ccc(F)cc3)n2)c1	-13%	nt	-6	i	2%	3%
CN1CCN(CC(=O)N2c3ccccc3C(C)(c3ccccc3)CC2(C)C)CC1 (stereo unspecified)	0%	-10%	0	i	10µM*	-24%
COc1cc(/C=C(/C#N)C(=O)NCCCc2ccccc2)ccc1OCC(=O)O	18%	-6%	-34*	22%	51%	9%
CC(C)(C)NC(=O)NC(=O)CN1CCN(C(c2ccccc2)c2ccccc2)CC1	7%	-1%	-16	-34%	5µM*	16%
Cc1ccc(N2C(=O)N(CC(=O)Nc3cc(C)cc(C)c3)C(=O)C2C)cc1 (stereo unspecified)	0%	23%	2	-5%	4µM*	-9%
Cc1cccc(N(C(=O)CCC(=O)Nc2cc(C)on2)C(C(=O)NC2CCCC2)c2cccnc2)c1 (stereo unspecified)	-26%	7%	1	i	11%	0%
CC1CCCCN1CCNC(=O)C12CC3CC(CC(C3)C1)C2 (stereo unspecified)	nt	nt	0	nt	nt	nt
Cc1ccccc1NC(NC(=O)c1ccccc1C)C(Cl)(Cl)Cl (stereo unspecified)	nt	nt	-25	nt	nt	nt
Cc1nc2ccc(C(=O)OCC(=O)N3CCCCC3)cc2nc1C	nt	nt	3	nt	nt	nt
O=C(Oc1ccc2cc(-c3ccc(Cl)cc3)c(=O)oc2c1)N1CCOCC1	nt	nt	6	nt	nt	nt
Cc1cccc2c(=O)n(CC(=O)Nc3ccc4oc(C(C)(C)C)nc4c3)cnc12	nt	nt	7	nt	nt	nt
CN(CC(=O)NC(=O)NCc1ccccc1)Cc1ccc(Cl)cc1Cl	nt	nt	2	nt	nt	nt
CC(C)(C)c1ccc(/C=N/Nc2ccc(Cl)c(Cl)c2)cc1	nt	nt	13	nt	nt	nt
Cc1ccc(OCC(=O)Nc2ccc3oc(C)nc3c2)c(C)c1	nt	nt	0	nt	nt	nt
Oc1ccc(Br)cc1/C=N/NC(=S)NCCc1ccccc1	5%	18%	-9	-20%	?	39%
CC(C)Cn1c(Cn2cccn2)nc2cc(NC(=O)COc3ccccc3)ccc21	nt	nt	-1	nt	nt	nt
O=C(Cc1ccccc1)c1ccccc1NC(=O)C(c1ccccc1)c1ccccc1	nt	nt	-9	nt	nt	nt
COc1ccc(NS(=O)(=O)c2cc(C)ccc2OC)cc1OC	7%	-1%	0	-11%[57.5 µM]	5%	-11%
O=S(=O)(Nc1ccc2oc3c(c2c1)CCCC3)c1cc(Cl)ccc1Cl	0%	nt	4	i	11µM*	2%
C=C[C@]1(C)C[C@H]1[C@H](NP(=O)(c1ccccc1)c1ccccc1)c1ccccc1	-7%	-2%	0	-4%	-5%	1%
Cc1ccc(NS(=O)(=O)c2ccc(C(=O)N3CCCN(C)CC3)cc2)cc1	9%	0%	-9	-11%[57.5 µM]	5.6µM*	0%
SMILES	mIDH1 inhibitor	GLP-1R agonist	LDHA inh	PTHR1 ag	GLP-1R inv ag	HEK293 tox
Cc1cccc(C)c1OCc1nc2ccccc2c(=O)n1/N=C/c1c[nH]c2ccccc12	6%	0%	1	-24%	2.8µM*	-23%
CC(C)(C)NC(=O)CON=C1c2ccccc2-c2ccccc21	5%	12%	-2	-12%	?	-2%
COc1cc(SC)ccc1C(=O)OC(C(=O)c1ccccc1)c1ccccc1 (stereo unspecified)	nt	nt	-33*	nt	nt	nt
Cc1ccccc1OCC(=O)Nc1sc2c(c1C#N)CC(C)(C)NC2(C)C	2%	18%	-2	-4%	?	4%
CCN(CC)c1ccc(N=Nc2nn(C)c(C)c2[N+](=O)[O-])cc1	5%	18%	1	-25%	6%	4.5µM*
O=C(CCl)N=c1sccn1Cc1ccc(Cl)cc1Cl	0%	6%	0	-26%	10µM*	?
